The sample as a whole holds a higher share of hits than the screen did.
VCAM1 pot: TNF alpha stimulated VCAM1 expression potentiation | 0.19% of 93,000 active | activation, % at 2 µM | HUVEC TNFa-stimulated VCAM-1 immunofluorescence, high-content imaging; scaled per plate to unstimulated/TNFa-only wells;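 active = activation above the screen mean plus 3 SD, with well images confirming the hit on visual review, cut at about 28% in these data, passing the limit was not always enough; inconclusive = activation above that limit but images do not confirm it; inactive = activation not above that limit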;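 note: signal is the number of cytoplasmic VCAM-1 stained grains per positive cell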
VCAM1 pot conf: enhancers of VCAM1 induction in HUVEC – imaging, triplicate retest, confirmation. shares compounds with VCAM1 pot. HUVEC TNFa-stimulated VCAM-1 immunofluorescence imaging. activation, % at 2 µM. 230 tested, under 10 active. AID 1034;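 active = activation above 30% in triplicate retests at 2 µM, then confirmed by visual review of the well images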
A number is an active result; 0 = inactive; ? = inconclusive.

SMILES	VCAM1 pot	others
CC(=O)c1ccc(N2CCN(S(=O)(=O)c3cccc(S(=O)(=O)N4CCOCC4)c3)CC2)cc1	0
O=C(COc1ccc2ccccc2c1Br)Nn1cnnc1	0
CCOc1ccc(CCNC(=O)Cn2c(=O)oc3ccccc32)cc1OCC	0
O=C(CSc1nnnn1-c1ccc2c(c1)OCO2)NCc1ccccc1	0
Cc1ccc(OCCNS(=O)(=O)c2cccs2)cc1	0
O=C(Cn1cnc2ccccc2c1=O)N1CCN(Cc2ccccc2)CC1	0
Cc1cccc(OCCCCCn2ccnc2)c1	0
CCC(=O)NC(c1ccc([N+](=O)[O-])cc1)c1c(O)ccc2ccccc12 (stereo not given)	0
CCc1nnc(NC(=O)CN2CCOCC2)s1	85.1	VCAM1 pot conf=0
Cc1nn(C(CC(=O)O)C(=O)O)c(C)c1Br (stereo not given)	0
CSc1nc(C)cc(OCC#N)n1	0
CCOc1ccccc1CNS(=O)(=O)c1ccc2c(c1)oc(=O)n2C	0
COc1ccc(CN(C)C2CCCCC2)c(C)c1C	0
Cc1cccc(CCNC(=O)CN(C)S(=O)(=O)c2ccc3c(c2)c(=O)n(C)c(=O)n3C)c1	0
Cc1cc(SCC(N)=O)nc(SCC(=O)c2ccccc2)n1	0
O=C(COc1ccccc1)Nc1ccc(OC(F)(F)C(F)F)c(NC(=O)COc2ccccc2)c1	0
CC1(C)N=C(/C=N/O)CN1O	0
CC1CCc2c(sc3ncnc(N4CCN(S(=O)(=O)c5cccc6nonc56)CC4)c23)C1 (stereo not given)	0
COc1ccc(OCC(=O)Sc2ccc(C)cc2)cc1	0
O=C(NCCCCNC(=O)c1cccnc1)c1cccnc1	?	VCAM1 pot conf=0
CCOC(=O)c1ccccc1NC(=O)CSc1nnc(COc2ccccc2C)n1C	0
O=S(=O)(N1CCCCCC1)N1CCN(S(=O)(=O)N2CCCCC2)CC1	0
Cc1nc(SCC#N)c2c(C)c(C)sc2n1	0
COC(=O)CSC(C(=O)Nc1ccc(C)c(C)c1)c1ccccc1 (stereo not given)	0
CCC(CC)C(=O)c1c[nH]c(C(=O)NCC2CCCO2)c1 (stereo not given)	0
SMILES	VCAM1 pot	others
CCOC(=O)c1nc2cc3n(c(C)c-2c1C)C(C)C(CC)=C3C (stereo not given)	0
Cc1ccc(S(=O)(=O)NC(=O)NCc2ccc(Cl)cc2)cc1	0
Cc1ccc(N2CC(C(=O)NCCc3ccc(S(N)(=O)=O)cc3)CC2=O)cc1 (stereo not given)	0
COc1cccc(NC(=O)CSc2nc(N)cc(N)n2)c1	0
CCCCCn1c(CCC(=O)Oc2ccccc2OC)nc2c1c(=O)[nH]c(=O)n2CCCC	0
COc1ccc(CN2CCCCC2C(=O)Nc2ccc(OC)c(OCC(C)C)c2)cc1OC (stereo not given)	0
CC1N(O)C(C)(C)C(c2ccccc2)=[N+]1[O-] (stereo not given)	0
CC(=O)c1cccc(NC(=O)c2ccc(S(=O)(=O)N3CCCCC3)cc2)c1	0
O=C(c1ccc(-n2cnnn2)cc1)N1CCCCC1	0
COCc1cc(Sc2ccc(Cl)cc2Cl)nc(-c2ccccc2)n1	0
CCC(C)(C)NC(=O)C(OC(=O)c1ccco1)c1ccccc1OC (stereo not given)	0
O=C(CSc1nnc(-c2cccs2)n1-c1ccccc1)N1CCc2ccccc21	0
O=C(CCc1ccccc1)Nc1cc(C(F)(F)F)ccc1Cl	0
O=C(COc1ccc(Br)cc1)N1CCN(c2ccccc2)CC1	0
COc1ccc(C)cc1NS(=O)(=O)c1ccc(NS(=O)(=O)c2ccc(NC(C)=O)cc2)cc1	0
CCOc1ccc(-c2nnc3sc(COc4ccc(C)cc4)nn23)cc1	40	VCAM1 pot conf=0
CCCOC(=O)CSC1=C(C#N)C(c2ccccc2OC)C(C#N)C(=O)N1 (stereo not given)	0
CC1CCC2(CC1)N=C(N)Nc1nc3ccccc3n12 (stereo not given)	0
CCOC(=O)c1cc(-c2ccc(OC)cc2F)nc2c1c(C)nn2CCC#N	33.6	VCAM1 pot conf=0
O=c1c2ccccc2nc(-c2ccoc2)n1CCc1ccccc1	0
O=C(NC12CC3CC(CC(C3)C1)C2)c1cncc(O)c1	0
CC1CC(C)CN(c2nc3c(c(=O)n(C)c(=O)n3C)n2C)C1 (stereo not given)	0
COc1cccc(CNC(=O)c2ccc(S(=O)(=O)N3CCCC3)cc2)c1	80	VCAM1 pot conf=0
O=C(NCc1ccco1)c1ccc(S(=O)(=O)c2cccc(S(=O)(=O)N3CCOCC3)c2)cc1	?	VCAM1 pot conf=0
CC1CCN(C(=O)Cn2c(=O)n(CCc3ccccc3)c(=O)c3ccccc32)CC1	?	VCAM1 pot conf=0
SMILES	VCAM1 pot	others
O=C(C1CCN(S(=O)(=O)N2CCOCC2)CC1)N1CCOCC1	0
COC(=O)c1nn(-c2ccc(Cl)cc2)c(=O)cc1Sc1ccccn1	0
CN1CCN(c2ncccc2S(=O)(=O)N2CCCCC2)CC1	0
CCC1CCc2c(sc(NC(=O)CSc3nc(-c4ccco4)cc(C(F)(F)F)n3)c2C#N)C1 (stereo not given)	0
CSC1=NCCN1C(=O)COc1ccc2ccccc2c1	30.1	VCAM1 pot conf=0
O=C(NCCCNC(=O)c1ccco1)c1ccco1	0
Brc1ccc(NCc2cccc3ccccc23)nc1	31.1	VCAM1 pot conf=0
Cn1c(SCC(=O)NC2CC2)nnc1-c1cccc(NC(=O)c2ccccc2F)c1	0
CCCCC1CC1C(=O)Nc1ncc2c(n1)CC(C)(C)CC2=O (stereo not given)	0
COc1ccc(Cc2nn3c(-c4ccccc4Br)nnc3s2)cc1	0
Cc1ccc(Cc2nnc3n(-c4ccccc4)nc(C(=O)c4ccccc4)n3c2=O)cc1	0
COc1ccccc1-n1cnc2cc(NS(=O)(=O)c3ccc(Br)cc3)ccc21	0
CC(C)NC(=O)c1ccccc1NC(=O)CCc1ccccc1	0
CC(C)(C)NS(=O)(=O)c1ccc(NC(=O)C(Sc2ccccc2)c2ccccc2)cc1 (stereo not given)	0
CN(C(=O)CSc1nc(-c2ccccc2)cn1N)C(c1ccccc1)c1ccccc1	0
CCc1nnc(NC(=O)c2cc3c(s2)CCCCC3)s1	0
CSc1nc(C)cc(SCC(=O)Nc2ccccc2)n1	56	VCAM1 pot conf=0
Cc1cc(N2CCOCC2)nc(SCc2ccc(Cl)cc2Cl)n1	0
CC(C)N(CCc1ccncc1)C(=O)Nc1ccc(Cl)c(Cl)c1	38.5	VCAM1 pot conf=0
CC(CC(=O)Nc1cc([N+](=O)[O-])ccc1Cl)c1ccccc1 (stereo not given)	52.6	VCAM1 pot conf=0
O=C(CN1C(=O)C2CC=CCC2C1=O)NCC1COc2ccccc2O1 (stereo not given)	0
Cc1cccc(CCNS(=O)(=O)c2ccc3c(c2)oc(=O)n3C)c1	110.7	VCAM1 pot conf=0

From PubChem BioAssay
